Screens from PubChem BioAssay.
A selection: hits, their analogues and other compounds. The true share with any hit is near 3.2%.
Nrf2 activator: qHTS of Nrf2 Activators; 410,000 tested, 0.31% active; AREc32 ARE-luciferase reporter (MCF7-derived line), luminescence, 24 h; Potency, µM (doses to about 46.1 µM), without a hit: top-dose activation, usual class: activators; AID 624171, 2012; note: potency is the fitted concentration of half-maximal effect; % of control where 0% means no effect; nearly all actives have a fitted effect of over 65% in size
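Nrf2 activation is followed as ARE-luciferase induction in the AREc32 line after one day of compound treatment; luminescence is read with Steady-Glo.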
IL-2 act: qHTS of IL-2 Activators; IL-2 activation reporter assay, cell-based qHTS; stimulated with anti-CD3/CD4/CD28 beads; in transgenic mouse T cells; activation, % (series mostly up to about 46 µM); 360,000 tested, 0.065% active; in the data active = activation above about 50%; inconclusive = mostly about 30% to 49%; note: 0% is about no effect
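First, unstimulated transgenic mouse T cells were exposed to compound for 60 min. Next, anti-CD3/anti-CD4-coated beads with anti-CD28 were added. Finally, after 18 h at 37 degrees C, EGFP and DsRed were imaged.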
BRCA1 expr act: qHTS Assay to Identify Small Molecule Activators of BRCA1 Expression | MCF7-BRCA1-FFLuc reporter, luminescence, 48 h; response scale: scaled: vehicle 0%, 10 µM genistein 100% | Potency, µM (doses to about 46.1 µM), without a hit: at the highest dose activation, actives largely listed as activators | AID 624202, 2012 | 380,000 tested, 1.1% active; note: potency is the fitted concentration of half-maximal effect; nearly all actives have a fitted effect of over 80% in size
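MCF7 cells carrying a BRCA1-firefly luciferase reporter (2000 cells/well, phenol-red free MEM) were attached for 2 h at 37 °C, then given compounds for 48 h. Luminescence was read 15 min after luciferase reagent; activity normalized to genistein (10 microM) and DMSO.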
Nrf2 block: Nrf2 qHTS screen for inhibitors. Potency, µM (series often up to 46 µM), for the others: at the top dose activity change, negative = inhibition, usual class: inhibitors. A549 ARE-Fluc reporter, luciferase luminescence, 18-24 h. 360,000 tested, 2.1% active. AID 504444, 2011; note: potency is the fitted concentration of half-maximal effect; % is set by controls: 0 for no effect and ±100 for the full control effect; nearly all actives have a fitted effect of over 60% in size
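Nrf2 activity is the BugLite luminescence, read 15 min after reagent at room temperature, following CellTiter-Fluor cytotoxicity readout (30 min, 37C). Compound titrations were applied for 18-24 h to 5000 A549 ARE_Fluc cells/well in 5% FBS OPTI-MEM.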
p53 reactivator: qHTS assay for re-activators of p53 using a Luc reporter; H1299 p53-A138V BP100-luciferase reporter, luminescence, 24 h; Potency, µM (highest dose often 92.2 µM), without a hit: at the top dose activity change, positive = activation, hits mostly activators; 320,000 tested, 0.063% active; note: potency is the fitted concentration of half-maximal effect; % of control where 0% means no effect; nearly all actives have a fitted effect of over 45% in size
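p53-null H1299 cells stably carrying temperature-sensitive p53-A138V and a BP100-luciferase reporter were pinned with compounds (4-point, 1:5 series) and held 24 hrs at 37 deg C. Luminescence was read 10 min after detection reagent.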
A549 tox: Nrf2 qHTS screen for inhibitors: counterscreen for cytotoxicity; Potency, µM (highest dose often 46 µM), without a hit: at the highest dose activity change, negative = cytotoxicity, actives largely listed as inhibitors; 390,000 tested, 0.16% active; A549 ARE-Fluc cells, CellTiter-Fluor viability, 18-24 h; AID 504648, 2011; note: potency is the fitted concentration of half-maximal effect; % is set by controls: 0 for no effect and ±100 for the full control effect
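A549 ARE_Fluc cells in 5% FBS OPTI-MEM were exposed to compounds in concentration-response for 18-24 h at 37 deg C. Viability was read by CellTiter-Fluor fluorescence (Ex 405/Em 525) after 30 min, before the luciferase read.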
* hit, by the source's call; ? = inconclusive; . = no result given; [ ] = dose if it differs, or a comment. Unless noted, calls come from the whole dose curve; as a rule, active = well fitted curve in the direction sought with a large enough effect; inconclusive = small, poorly fitted or top-dose-only effect, or another doubt; inactive = no such curve, though single readings can be large; an effect the other way counts as inactive or inconclusive.

SMILES	Nrf2 activator	IL-2 act	BRCA1 expr act	Nrf2 block	p53 reactivator	A549 tox
CC(C)NC(=O)C1(C)CN(S(C)(=O)=O)CC(=O)N1CC(F)(F)F (centres undefined)	.	2	.	.	.	.
COc1ccc(/C=C/C(=O)NC(=S)N2CCN(c3ccccc3OC)CC2)cc1	0%	0	4µM*	?	18%	8%
O=C(CC(=O)c1ccccn1)c1ccccc1	7.9µM*	-5	?	12%	.	-5%
CN(C)S(=O)(=O)c1ccc(NC(=O)CSc2nc3ccccc3n2-c2ccccc2)cc1	4%	-4	-67%	21µM*	-1%	1%
COc1ccc(CC(=O)Nc2ccc3nc(N4CCCCC4)cc(C)c3c2)cc1	7%	.	.	4%[9.27 µM]	.	0%
C/C(N)=C(/C#N)C(=O)CSc1ccc2c(c1)OCCO2	3%	0	?	.	40µM*	6%
O=C(c1cccs1)N1CCCc2cc(NS(=O)(=O)c3ccc(F)cc3F)ccc21	5%	.	.	.	.	-3%
COc1cc(-c2ccc3c(=O)c4ccccc4sc3c2)cc(OC)c1OC	?	0	9%	-27%	4%	1%
CCOc1cc(CNc2ccc(N3CCCCC3)cc2)cc(Br)c1OCC(=O)NC(C)(C)C	-1%	0	-50%	16µM*	13%	?
CCn1nnnc1SCC(=O)Nc1nc2ccc(OC)cc2s1	1%	-3	64%	19%	10%	-6%
O=C(Cc1ccc(Cl)cc1)Nc1ccc(Br)cn1	0%	-1	13µM*	27%	12%	-1%
O=S(=O)(Nc1ccc(Cc2ccncc2)cc1)c1ccc(Br)cc1	3%	-2	-72%	?	-2%	-13%
CC(C)[C@H](NC(=O)OC(C)(C)C)c1cc(C(=O)N2CCOCC2)c(N)s1	.	0	.	.	.	.
Clc1cc(Cl)c2nc(N3CCOCC3)sc2c1	4%	-3	11µM*	?	?	-3%
COc1ccc(N2C(=O)c3ccccc3NC23CCCC3)cc1	-1%	0	6.3µM*	18%	15%	3%
Cc1nc2cc(-c3cccc(F)c3)nn2c(C)c1CCC(=O)NC(C)c1ccccc1 (centres undefined)	6%	.	-34%	3.7µM*	.	-8%
COC(=O)/C(=C\c1ccc(O)cc1)c1nc2ccccc2[nH]1	7%	1	-7%	5%	2%	8%
CCCCn1cnc2c(SCc3ccc(Br)cc3)nc(N)nc21	5%	-1	-61%	18µM*	.	-19%
O=[N+]([O-])c1cccc(S(=O)(=O)NCc2ccncc2)c1	0%	0	-19%	7.3µM*	-2%	?
Cc1ccc(Cc2c(C)nc3nc(SCC(=O)NCCC(C)C)nn3c2C)cc1	0%	.	.	-3%[9.27 µM]	.	1%
Cc1cc(NC(=O)CS(=O)(=O)c2cn(Cc3cccc(C(F)(F)F)c3)c3ccccc23)no1	0%	-1	-11%	.	.	.
CC(=O)c1ccc(OCC(=O)NC2CCCCCC2)cc1	1%	1	62%	16%	0%	6%
C/C(=N\Nc1ncc(Cl)cc1Cl)c1ccc(OC(F)F)cc1	5%	-1	37%	?	?	0%
CC(C)C1Cc2[nH]c(=O)c(C(=O)O)cc2CO1 (centres undefined)	0%	-1	8.9µM*	11%	?	-4%
COc1ccc(/C=C2\SC(=S)N(CCCC(=O)NNC(=O)c3ccccc3O)C2=O)cc1	-3%	-1	-86%	13µM*	-6%	-8%
SMILES	Nrf2 activator	IL-2 act	BRCA1 expr act	Nrf2 block	p53 reactivator	A549 tox
COc1ccc(OC)c(/C=C/c2nc3ccccc3c(=O)n2-c2ccc(F)c(Cl)c2)c1	4%	.	.	.	.	-1%
CCCN(CC(=O)Nc1ccccc1OC)CC(=O)c1c(N)n(Cc2ccccc2)c(=O)n(C)c1=O	0%	-1	10%	13µM*	.	-19%
COc1ccc(-c2noc(-c3ccc(N4CCC(C)CC4)c([N+](=O)[O-])c3)n2)cc1OC	0%	.	5%	21µM*	.	-17%
O=S(=O)(Nc1ccc(Cl)cc1)c1cccc(S(=O)(=O)c2ccc(Cl)c(Cl)c2)c1	6%	.	.	?	.	-16%
Cc1cccc(NC(=S)NCc2ccco2)n1	13µM*	-1	-8%	-12%	1%	-3%
Clc1ccc(OCc2cn3ccccc3n2)c2ncccc12	5%	-1	3.2µM*	?	0%	3%
Cc1ccc(OCc2ccc(-c3nc(C#N)c(NCc4cccnc4)o3)o2)cc1	4%	.	.	?	.	-23%
COc1ccc(C2CC(c3ccc(Cl)cc3)=NN2C(C)=O)cc1 (centres undefined)	10%	1	27%	2%	-17%	-6%
CC(=O)N1CCCc2cc(S(=O)(=O)N3CCCC(C(=O)N4CCN(c5ccccc5)CC4)C3)ccc21 (centres undefined)	0%	-4	-32%	13µM*	-12%	-6%
COc1ccccc1NC(=S)N1CCc2cc(OC)c(OC)cc2C1	0%[9.22 µM]	0	-14%	-12%	-7%	4%
CCCN1C(C(=O)c2ccccc2)=C(OC(=O)c2ccc(C)cc2)c2ccccc2S1(=O)=O	-2%	.	.	23µM*	.	?
O=C(NC(=S)NC1CCCCCC1)c1cncc(Br)c1	4%	0	11µM*	?	?	12%
CN(C)c1cccc(NC2=CC(=[N+]3CCOCC3)CC(C)(C)C2)c1	0%	-4	-20%	-10%	-5%	-13%
Cc1ccc(NC(=O)C(Cc2ccccc2)NS(=O)(=O)c2cccc3nsnc23)c(C)c1 (centres undefined)	0%	.	.	21%	.	0%
COc1cc2nc(CN3CCN(S(=O)(=O)c4ccccc4)CC3)[nH]c(=O)c2cc1OC	0%	-2	-1%	-26%	-3%	0%
C/C(=N\Nc1nccnc1Cl)c1ccc(Br)cc1	11µM*	0	11%	13%	?	0%
O=C(COc1ccc([N+](=O)[O-])cc1)Nc1cccnc1	-1%	0	1%	?	0%	0%
